In PMC5540273 (PLoS ONE, 2017):

What follows are compounds tested on BTK. Conditions: concentration: 1 μM, replicates: in singlicate; n = 1.
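Note: KINOMEscan kinase panel screen.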

In order of falling “%Inh” value:
1. CCn1cnc2c(NCc3ccccc3)ncnc21 [SKF-96418]  0%
2. CC(C)(C)c1ccc(C(=O)Nc2cn3cc(-n4ccnc4)ccc3n2)cc1  0%
3. COc1cc(Nc2nccc(N3CCC(NS(=O)(=O)c4ccc(NC(C)=O)cc4)CC3)n2)cc(OC)c1OC [GSK1379825]  0%
4. CCNC(=O)/C=C/c1n[nH]c2cc(Sc3ccccc3C(=O)NC)ccc12  0%

These compounds were tested on BUB1. Conditions: concentration: 1 μM, replicates: in singlicate; n = 1.

In order of falling “%Inh” value:
1. CCn1c(-c2nonc2N)nc2c(-c3ccccc3)ncc(OCCCN)c21.O=C(O)C(F)(F)F.O=C(O)C(F)(F)F [GSK260205]  96.2%
2. CC(C)c1nc(-c2ccc(F)c(NS(=O)(=O)c3c(F)cccc3F)c2)c(-c2ccnc(Nc3ccc(N4CCOCC4)nc3)n2)s1 [GSK1804250]  92.7%
3. O=C(O)C(F)(F)F.O=c1[nH]ccc2nc(N[C@@H]3CCNC3)nc(Nc3ccc4c(c3)S(=O)(=O)CC4)c12 [GSK2181306]  90.5%
4. Cc1cccc(Nc2nc(N[C@H]3CCCC[C@H]3N)ncc2C(N)=O)c1.Cl [GSK986310]  89%
5. Cl.Cl.NCC(NC(=O)c1cc(-c2cccnc2)c(-c2ccnc3[nH]ccc23)s1)c1ccccc1 (centres unmarked) [GSK1323434]  77%
6. CNc1nccc(-c2ccc3c(N)n[nH]c3c2)n1 [GSK2206003]  71%
7. NCCC(NC(=O)c1cc(Br)c(-c2ccnc3[nH]ccc23)s1)c1ccccc1.O=C(O)C(F)(F)F.O=C(O)C(F)(F)F (centres unmarked) [GSK1307810]  68%
8. COc1cccc(NC(=O)NCCNc2ccnc(Nc3ccc(F)cc3)n2)c1 [GSK1379879]  58%
9. CN1CCN(Cc2ccc(NC(=O)Nc3ccc(N(C)c4ccnc(Nc5ccc(CS(C)(=O)=O)cc5)n4)cc3)cc2)CC1.Cl [GW827654]  51%
10. COc1ccc(C2=C(Nc3cccc(O)c3)C(=O)NC2=O)cc1 [SB-390766]  50%
11. CCn1cnc2c(NCc3ccccc3)ncnc21 [SKF-96418]  50%
12. COc1cc(Nc2nccc(N3CCC(NS(=O)(=O)c4ccc(NC(C)=O)cc4)CC3)n2)cc(OC)c1OC [GSK1379825]  48%
13. CCNC(=O)/C=C/c1n[nH]c2cc(Sc3ccccc3C(=O)NC)ccc12  48%
14. COC(=O)Nc1nc2cc(Oc3ccc(NC(=O)Nc4cccc(SC)c4)cc3)ccc2[nH]1.Cl [GW697999]  44%
15. COc1cccc(C2=C(Nc3cccc(O)c3)C(=O)NC2=O)c1 [SB-390771]  42%
16. O=C(Nc1c(F)cccc1F)c1cc(C(=O)c2ccccc2F)c[nH]1 [GSK1326180]  31%
17. Cl.O=C(Nc1ccc(Oc2ccc3[nH]c(NC(=O)c4ccco4)nc3c2)cc1)Nc1cc(C(F)(F)F)ccc1F [GW683134]  30%
18. Cc1ccc(O)cc1Nc1ccnc2ccc(C(C)(C)C)cc12 [GW856805]  30%
19. CN(c1ccc(NC(=O)Nc2cccc(Cl)c2)cc1)c1ccnc(N)n1.Cl [GW830707]  30%
20. Cc1nn2c(=O)cc(N3CCO[C@H](C)C3)nc2n1Cc1cccc(Cl)c1Cl [GSK2373693]  28%
21. CCOc1nccc(-c2c(-c3ccc(F)cc3)ncn2C2CCNCC2)n1 [SB-249175]  27%
22. Cc1ccc(NC(=O)c2cccc(N3CCCCC3)c2)cc1-c1ccc(C(=O)NCC2CC2)cc1 [GSK1917008]  23%
23. c1ccc(Oc2ccc(Nc3ccnc4cc(-c5ccc(CN6CCCCC6)o5)ccc34)cc2)nc1 [GW567143]  18%
24. Cc1ccccc1CC(=O)N1CCc2cc(-c3cn(C)c4ncnc(N)c34)ccc21 [GSK2603346]  10%
25. Cn1cc(-c2ccc3c(c2)CCN3C(=O)Cc2cc(F)cc(F)c2F)c2c(N)ncnc21 [GSK2634140]  9%
26. CC(C)(C)c1ccc(C(=O)Nc2cn3cc(-n4ccnc4)ccc3n2)cc1  7%
27. O=C(Nc1n[nH]c2nc(-c3ccccc3O)ccc12)C1CC1 [SB-711880]  2%
28. CN(c1ccc2c(c1)nc(NCc1ccccc1)n2C)c1ccnc(Nc2ccc(CS(C)(=O)=O)cc2)n1.Cl [GW811603]  0%
29. N#CC1(c2cccc(C(=O)Nc3cccc(Oc4ccc5nc(NC(=O)C6CC6)sc5n4)c3)c2)CC1  0%
30. CN(c1ccc(NC(=O)N2CCN(CCCN3CCOCC3)CC2)cc1)c1ccnc(Nc2ccc(CS(C)(=O)=O)cc2)n1.Cl [GW830899]  0%
31. Cc1ccc(NC(=O)c2ccnc(N3CCCCC3)c2)cc1-c1ccc(C(=O)NCC2CC2)cc1 [GW775610]  0%
32. Cc1ccc(O)cc1Nc1ccnc2cc(-c3ccc(CN4CCCCC4)o3)ccc12 [GW557777]  0%
33. O=C(Nc1n[nH]c2nc(-c3ccccc3)ccc12)C1CC1 [SB-708999]  0%
34. Cl.N#CCc1ccc(Nc2nccc(Nc3ccc(Oc4ccccc4)cc3)n2)cc1 [GW639905]  0%
35. Cn1cc(-c2cnc(N)c3c(-c4ccc5c(c4)CCN5C(=O)Cc4ccccc4)csc23)cn1 [GSK2593074]  0%
36. CC(=O)Nc1cn2nc(Oc3cccc(NC(=O)c4cccc(C(F)(F)F)c4)c3)ccc2n1  0%
37. O=C(Nc1n[nH]c2cc(-c3cccs3)ccc12)C1CC1 [SB-731284]  0%
